# According to doi:10.1101/2025.02.07.636106:
# Columns and labels:
# Experiment in all cases: cross-linking mass spectrometry
# BORCS6 = BORCS6 (UniProt Q96GS4); details: DSSO
# CHP1 = CHP1 (UniProt Q99653); details: DSSO
# CEP128 = CEP128 (UniProt Q6ZU80); details: DSSO
# CHD4 = CHD4 (UniProt Q14839); details: DMTMM
# FGFR3 = FGFR3 (UniProt P22607); details: DSSO
# GATAD2A = GATAD2A (UniProt Q86YP4); details: DSSO
# HDAC2 = HDAC2 (UniProt Q92769); details: DMTMM
# MBD2 = MBD2 (UniProt Q9UBB5); details: DSSO
# MTA1 = MTA1 (UniProt Q13330); details: DSSO
# RBBP4 = RBBP4 (UniProt Q09028); details: DHSO
# RBBP7 = RBBP7 (UniProt Q16576); details: DHSO
# CHMP4B = CHMP4B (UniProt Q9H444)
# CLTC = CLTC (UniProt Q00610)
# Sequence of CLTC (Q00610 whole entry): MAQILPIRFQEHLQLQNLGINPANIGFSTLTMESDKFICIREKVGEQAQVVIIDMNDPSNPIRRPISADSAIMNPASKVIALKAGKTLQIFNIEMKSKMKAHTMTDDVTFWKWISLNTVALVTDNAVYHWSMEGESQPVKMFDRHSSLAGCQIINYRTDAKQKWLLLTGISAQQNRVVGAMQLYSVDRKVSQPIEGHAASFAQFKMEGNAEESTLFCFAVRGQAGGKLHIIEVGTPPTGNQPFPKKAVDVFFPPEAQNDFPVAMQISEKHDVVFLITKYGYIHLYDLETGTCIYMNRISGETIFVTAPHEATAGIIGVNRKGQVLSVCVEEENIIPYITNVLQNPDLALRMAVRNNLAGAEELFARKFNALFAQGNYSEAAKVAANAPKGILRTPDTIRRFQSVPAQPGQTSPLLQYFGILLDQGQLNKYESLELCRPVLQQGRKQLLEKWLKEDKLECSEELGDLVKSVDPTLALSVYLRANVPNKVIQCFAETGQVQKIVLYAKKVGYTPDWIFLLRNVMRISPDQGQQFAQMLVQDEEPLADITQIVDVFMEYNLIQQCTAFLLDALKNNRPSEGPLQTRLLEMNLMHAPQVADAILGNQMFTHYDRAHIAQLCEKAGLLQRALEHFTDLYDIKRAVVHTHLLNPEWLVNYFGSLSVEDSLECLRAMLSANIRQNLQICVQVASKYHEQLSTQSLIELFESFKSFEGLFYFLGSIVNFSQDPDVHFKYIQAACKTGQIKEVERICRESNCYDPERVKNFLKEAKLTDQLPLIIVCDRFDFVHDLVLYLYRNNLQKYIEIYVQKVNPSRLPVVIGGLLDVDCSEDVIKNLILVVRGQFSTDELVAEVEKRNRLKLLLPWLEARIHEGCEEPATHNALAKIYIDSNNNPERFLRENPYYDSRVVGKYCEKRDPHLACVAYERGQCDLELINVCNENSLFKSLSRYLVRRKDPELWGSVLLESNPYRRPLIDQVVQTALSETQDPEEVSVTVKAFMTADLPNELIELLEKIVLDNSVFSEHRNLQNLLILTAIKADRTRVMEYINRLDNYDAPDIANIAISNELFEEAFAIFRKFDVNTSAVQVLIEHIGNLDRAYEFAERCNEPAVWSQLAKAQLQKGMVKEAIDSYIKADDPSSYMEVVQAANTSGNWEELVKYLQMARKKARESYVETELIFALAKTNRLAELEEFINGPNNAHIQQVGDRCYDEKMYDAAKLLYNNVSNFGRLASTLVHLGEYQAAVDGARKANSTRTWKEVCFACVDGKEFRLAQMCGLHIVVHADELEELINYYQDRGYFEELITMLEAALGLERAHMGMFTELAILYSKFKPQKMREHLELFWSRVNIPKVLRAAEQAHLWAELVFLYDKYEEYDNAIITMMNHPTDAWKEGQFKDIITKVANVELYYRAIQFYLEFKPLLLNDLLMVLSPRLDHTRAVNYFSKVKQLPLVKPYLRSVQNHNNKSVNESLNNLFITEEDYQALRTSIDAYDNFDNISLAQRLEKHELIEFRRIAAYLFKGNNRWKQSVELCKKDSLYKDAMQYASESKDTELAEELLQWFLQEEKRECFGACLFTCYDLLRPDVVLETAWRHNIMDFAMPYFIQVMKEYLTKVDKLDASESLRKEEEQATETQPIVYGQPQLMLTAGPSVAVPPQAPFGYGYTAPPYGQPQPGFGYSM
# CENPI = CENPI (UniProt Q92674); details: DSSO
# CHMP5 = CHMP5 (UniProt Q9NZZ3)
# CCT3 = CCT3 (UniProt P49368); details: DMTMM
# ATP6V1F = ATP6V1F (UniProt Q16864); details: DHSO
# COX4I1 = COX4I1 (UniProt P13073); details: DSSO
# BLOC1S2 = BLOC1S2 (UniProt Q6QNY1); details: DMTMM
# KXD1 = KXD1 (UniProt Q9BQD3); details: DSSO
# CD59 = CD59 (UniProt P13987); details: DSSO
# EEA1 = EEA1 (UniProt Q15075); details: DMTMM
# PLBD2 = PLBD2 (UniProt Q8NHP8); details: DSSO
# PPT1 = PPT1 (UniProt P50897); details: DSSO
# RAB7A = RAB7A (UniProt P51149); details: DMTMM
# CNTNAP1 = CNTNAP1 (UniProt P78357); details: DSSO
# TMX3 = TMX3 (UniProt Q96JJ7); details: DSSO
# CPVL = CPVL (UniProt Q9H3G5); details: DSSO
# LIPA = LIPA (UniProt P38571); details: DMTMM
# PHF5A = PHF5A (UniProt Q7RTV0); details: DSSO
# SF3B6 = SF3B6 (UniProt Q9Y3B4); details: DSSO
# CRCP = CRCP (UniProt O75575); details: DSSO
# POLR2H = POLR2H (UniProt P52434); details: DSSO
# POLR3K = POLR3K (UniProt Q9Y2Y1); details: DSSO
# CWC15 = CWC15 (UniProt Q9P013); details: DSSO
# DCTN2 = DCTN2 (UniProt Q13561); details: DSSO
# DDX23 = DDX23 (UniProt Q9BUQ8)
# DEF8 = DEF8 (UniProt Q6ZN54); details: DSSO
# DHCR7 = DHCR7 (UniProt Q9UBM7); details: DSSO
# LCLAT1 = LCLAT1 (UniProt Q6UWP7); details: DSSO
# RPN1 = RPN1 (UniProt P04843); details: DSSO
# DNAAF1 = DNAAF1 (UniProt Q8NEP3); details: DMTMM
# Sequence of IGF2R, P11717 (P11717 whole entry): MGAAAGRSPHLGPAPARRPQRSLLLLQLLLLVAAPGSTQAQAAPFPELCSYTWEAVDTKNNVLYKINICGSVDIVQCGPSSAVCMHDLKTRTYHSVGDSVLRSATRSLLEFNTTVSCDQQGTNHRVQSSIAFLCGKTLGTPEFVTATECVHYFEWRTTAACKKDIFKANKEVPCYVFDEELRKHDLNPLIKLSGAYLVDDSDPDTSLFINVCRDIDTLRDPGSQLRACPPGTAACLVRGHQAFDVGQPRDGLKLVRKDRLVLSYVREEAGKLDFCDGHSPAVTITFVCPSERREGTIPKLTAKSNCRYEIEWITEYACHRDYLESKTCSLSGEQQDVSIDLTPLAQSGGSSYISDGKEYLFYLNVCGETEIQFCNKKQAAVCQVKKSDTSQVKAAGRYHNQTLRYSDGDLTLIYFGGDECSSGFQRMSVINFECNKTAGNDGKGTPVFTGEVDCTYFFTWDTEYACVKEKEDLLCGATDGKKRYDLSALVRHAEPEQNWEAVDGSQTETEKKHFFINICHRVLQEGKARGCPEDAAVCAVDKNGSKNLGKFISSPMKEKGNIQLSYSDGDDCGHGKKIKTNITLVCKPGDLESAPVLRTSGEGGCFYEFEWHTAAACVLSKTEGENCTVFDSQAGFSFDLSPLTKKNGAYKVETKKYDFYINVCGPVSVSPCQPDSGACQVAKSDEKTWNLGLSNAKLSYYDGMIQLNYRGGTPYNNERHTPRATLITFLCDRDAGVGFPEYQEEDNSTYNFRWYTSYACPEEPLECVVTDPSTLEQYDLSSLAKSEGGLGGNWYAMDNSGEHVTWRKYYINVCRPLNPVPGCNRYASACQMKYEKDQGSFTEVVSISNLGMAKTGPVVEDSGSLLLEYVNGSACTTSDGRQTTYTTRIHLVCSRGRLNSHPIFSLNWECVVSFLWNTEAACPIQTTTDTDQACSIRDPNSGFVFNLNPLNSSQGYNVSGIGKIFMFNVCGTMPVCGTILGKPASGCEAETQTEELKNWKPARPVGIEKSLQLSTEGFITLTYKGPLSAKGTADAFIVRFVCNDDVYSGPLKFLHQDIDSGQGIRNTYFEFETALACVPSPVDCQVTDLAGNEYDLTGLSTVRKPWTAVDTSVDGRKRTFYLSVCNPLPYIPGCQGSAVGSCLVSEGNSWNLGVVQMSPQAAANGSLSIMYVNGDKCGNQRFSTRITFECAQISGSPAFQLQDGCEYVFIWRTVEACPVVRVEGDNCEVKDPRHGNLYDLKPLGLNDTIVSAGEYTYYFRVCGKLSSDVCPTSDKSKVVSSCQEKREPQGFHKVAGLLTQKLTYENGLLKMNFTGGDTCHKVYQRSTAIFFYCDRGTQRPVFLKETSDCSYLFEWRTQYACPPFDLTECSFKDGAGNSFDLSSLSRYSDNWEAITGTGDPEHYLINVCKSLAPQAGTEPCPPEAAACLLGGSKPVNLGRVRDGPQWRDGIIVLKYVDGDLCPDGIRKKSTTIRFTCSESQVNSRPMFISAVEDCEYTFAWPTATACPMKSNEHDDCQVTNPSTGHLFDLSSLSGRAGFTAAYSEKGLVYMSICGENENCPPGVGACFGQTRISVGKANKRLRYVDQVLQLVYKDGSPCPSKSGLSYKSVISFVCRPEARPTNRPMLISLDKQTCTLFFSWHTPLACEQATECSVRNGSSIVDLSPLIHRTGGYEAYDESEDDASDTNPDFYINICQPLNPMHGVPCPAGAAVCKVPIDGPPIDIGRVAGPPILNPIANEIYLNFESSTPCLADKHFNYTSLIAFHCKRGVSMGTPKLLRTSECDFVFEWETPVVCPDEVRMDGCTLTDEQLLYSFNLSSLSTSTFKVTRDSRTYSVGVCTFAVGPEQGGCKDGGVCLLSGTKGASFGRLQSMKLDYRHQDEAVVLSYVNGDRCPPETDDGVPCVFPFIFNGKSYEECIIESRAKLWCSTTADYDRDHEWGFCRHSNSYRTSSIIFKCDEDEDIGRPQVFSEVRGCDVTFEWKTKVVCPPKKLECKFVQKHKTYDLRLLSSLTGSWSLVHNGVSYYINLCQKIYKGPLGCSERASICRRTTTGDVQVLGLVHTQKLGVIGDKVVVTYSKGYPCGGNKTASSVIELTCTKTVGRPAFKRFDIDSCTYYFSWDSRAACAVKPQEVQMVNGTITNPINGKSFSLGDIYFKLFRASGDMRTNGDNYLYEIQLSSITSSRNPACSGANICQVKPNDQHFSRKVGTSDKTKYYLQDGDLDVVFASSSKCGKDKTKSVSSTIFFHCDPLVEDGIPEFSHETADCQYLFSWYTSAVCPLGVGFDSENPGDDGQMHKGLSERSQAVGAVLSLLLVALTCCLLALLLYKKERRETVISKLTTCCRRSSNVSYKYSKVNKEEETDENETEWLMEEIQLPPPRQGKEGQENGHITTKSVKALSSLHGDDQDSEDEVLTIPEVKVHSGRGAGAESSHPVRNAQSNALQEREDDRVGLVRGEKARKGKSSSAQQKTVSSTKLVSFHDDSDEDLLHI
# Sequence of PGRMC1, O00264 (O00264 whole entry): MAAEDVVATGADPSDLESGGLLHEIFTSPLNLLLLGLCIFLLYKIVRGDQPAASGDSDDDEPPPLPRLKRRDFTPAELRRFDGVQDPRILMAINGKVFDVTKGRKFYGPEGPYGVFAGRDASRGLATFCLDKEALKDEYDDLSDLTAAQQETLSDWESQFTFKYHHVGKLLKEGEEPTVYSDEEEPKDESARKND
# Sequence of MTA2, O94776 (O94776 whole entry): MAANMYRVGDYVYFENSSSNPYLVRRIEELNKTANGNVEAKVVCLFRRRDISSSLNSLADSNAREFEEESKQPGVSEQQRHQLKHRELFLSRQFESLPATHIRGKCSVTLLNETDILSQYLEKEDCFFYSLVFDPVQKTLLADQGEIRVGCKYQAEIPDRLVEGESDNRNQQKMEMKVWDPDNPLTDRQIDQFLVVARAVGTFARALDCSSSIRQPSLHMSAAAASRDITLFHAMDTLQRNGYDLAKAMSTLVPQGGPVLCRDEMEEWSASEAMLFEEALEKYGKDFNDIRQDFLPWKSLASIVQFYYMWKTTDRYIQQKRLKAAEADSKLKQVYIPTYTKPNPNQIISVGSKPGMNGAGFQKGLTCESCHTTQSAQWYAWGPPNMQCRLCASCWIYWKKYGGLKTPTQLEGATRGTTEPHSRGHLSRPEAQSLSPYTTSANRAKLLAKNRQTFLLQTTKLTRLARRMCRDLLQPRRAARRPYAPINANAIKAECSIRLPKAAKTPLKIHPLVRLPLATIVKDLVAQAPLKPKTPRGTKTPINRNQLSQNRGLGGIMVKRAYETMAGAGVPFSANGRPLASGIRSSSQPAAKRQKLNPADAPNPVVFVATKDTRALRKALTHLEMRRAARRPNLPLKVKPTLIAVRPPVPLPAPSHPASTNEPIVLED
substance,measurement,setting,value
"BLOC1S2, Q6QNY1",cross-linked residues,BORCS6,K92 - K224
"GPAT3, Q53EU6",cross-linked residues,CHP1,K81 - K188
"ODF2, Q5BJF6",cross-linked residues,CEP128,K780 - K552
"MTA2, O94776",cross-linked residues,CHD4,D143 - K290
same,cross-linked residues,FGFR3,K41 - K205
same,cross-linked residues,GATAD2A,K559 - K204
same,cross-linked residues,HDAC2,D182 - K11
same,cross-linked residues,MBD2,K41 - K167
same,cross-linked residues,MTA1,K539 - K527
same,cross-linked residues,RBBP4,D600 - E14
same,cross-linked residues,RBBP7,D600 - E103
"XPA, P23025",cross-linked residues,CHMP4B; DMTMM,K217 - E48
"PTPN9, P43378",cross-linked residues,CLTC; DMTMM,E2 - D823
"PDCD6IP, Q8WUM4",cross-linked residues,CENPI,K285 - K618
same,cross-linked residues,CHMP4B; DSSO,K215 - K207
"CHMP4B, Q9H444",cross-linked residues,CHMP5; DHSO,E90 - E41
same,cross-linked residues,CHMP5; DSSO,K14 - K114
"CCT6A, P40227",cross-linked residues,CCT3,K530 - E69
"CLTA, P09496",cross-linked residues,CLTC; DSSO,K156 - K1264
"ATP6V1A, P38606",cross-linked residues,ATP6V1F,D562 - E49
"COX5B, P10606",cross-linked residues,COX4I1,K86 - K29
"BLOC1S1, P78537",cross-linked residues,BLOC1S2,K40 - E61
same,cross-linked residues,KXD1,K83 - K32
"IGF2R, P11717",cross-linked residues,CD59,K170 - K90
same,cross-linked residues,CLTC; DSSO,K2470 - K245
same,cross-linked residues,EEA1,K2470 - E1329
same,cross-linked residues,PLBD2,K1030 - K367
same,cross-linked residues,PPT1,K1104 - K253
same,cross-linked residues,RAB7A,K2470 - D104
"CANX, P27824",cross-linked residues,CNTNAP1,K227 - K489
same,cross-linked residues,TMX3,K210 - K267
"CTSD, P07339",cross-linked residues,CPVL,K127 - K423
same,cross-linked residues,LIPA,D238 - K304
"SF3B1, O75533",cross-linked residues,CPVL,K163 - K423
same,cross-linked residues,PHF5A,K554 - K13
same,cross-linked residues,SF3B6,K214 - K7
"POLR3A, O14802",cross-linked residues,CRCP,K398 - K34
same,cross-linked residues,POLR2H,K590 - K146
same,cross-linked residues,POLR3K,K1224 - K96
"PLRG1, O43660",cross-linked residues,CWC15,K363 - K18
"SNW1, Q13573",cross-linked residues,CWC15,K153 - K18
"ACTR1A, P61163",cross-linked residues,DCTN2,K361 - K119
"EFTUD2, Q15029",cross-linked residues,DDX23; DMTMM,D860 - K196
same,cross-linked residues,DDX23; DSSO,K244 - K196
"SNRNP200, O75643",cross-linked residues,DDX23; DSSO,K14 - K251
"WDR45B, Q5MNZ6",cross-linked residues,DEF8,K42 - K180
"SACM1L, Q9NTJ5",cross-linked residues,DHCR7,K10 - K13
"PGRMC1, O00264",cross-linked residues,DHCR7,K102 - K13
same,cross-linked residues,LCLAT1,K105 - K221
same,cross-linked residues,RPN1,K105 - K524
"MSL1, Q68DK7",cross-linked residues,DNAAF1,K509 - E532
